# Assay results: PubChem BioAssay (NCI)
# Compounds without any hit were thinned out: in the full panel of roughly 83,000, 20% have a hit.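 Plates (96-well) were seeded with cells, treated with compound at one concentration, and incubated for 48 hours before percent growth was determined.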 Unmarked numbers belong to inactive results. Activity calls are given as the source filed them. The calls were made as follows: active = growth percent below 10; inactive = the rest.
# How the values were obtained:
# Assay in all cases: NCI-60 one-dose screen, 48 h (100 = growth as untreated, 0 = no growth, -100 = all killed)
# [1] = system: HL-60(TB) leukemia; details: 10 µM unless noted
# [2] = system: CCRF-CEM leukemia; details: 10 µM unless noted
# [3] = system: MOLT-4 leukemia; details: 10 µM
# [4] = system: SR leukemia; details: 10 µM
# [5] = system: RPMI-8226 leukemia; details: 10 µM unless noted
# [6] = system: OVCAR-5 ovarian; details: 10 µM unless noted
# [7] = system: OVCAR-4 ovarian; details: 10 µM unless noted
# [8] = system: SK-OV-3 ovarian; details: 10 µM unless noted
# [9] = system: IGROV1 ovarian; details: 10 µM
# [10] = system: OVCAR-3 ovarian; details: 10 µM unless noted
# [11] = system: HS 578T breast; details: 10 µM unless noted
# [12] = system: NCI/ADR-RES ovarian; details: 10 µM unless noted
# [13] = system: T-47D breast; details: 10 µM unless noted
# [14] = system: BT-549 breast; details: 10 µM
# [15] = system: MDA-MB-435 melanoma; details: 10 µM unless noted
# [16] = system: SW-620 colon; details: 10 µM unless noted
# [17] = system: MCF7 breast; details: 10 µM unless noted
# [18] = system: HCT-116 colon; details: 10 µM unless noted
# [19] = system: HCC-2998 colon; details: 10 µM unless noted
# [20] = system: KM12 colon; details: 10 µM unless noted
# [21] = system: UACC-62 melanoma; details: 10 µM unless noted
# [22] = system: TK-10 renal; details: 10 µM unless noted
smiles,measurement,setting,value
CC(=O)OC1CCC2(C)C(=CCC3C4CC(CN5CC5)C(=O)C4(C)CCC32)C1 (stereo not given),growth,[1],64.2%
same,growth,[2],18.3%
same,growth,[3],15.6%
same,growth,[4],22.9%
same,growth,[5],-17% (active)
same,growth,[6],97.7%
same,growth,[7],83.1%
same,growth,[8],98.2%
same,growth,[9],89.2%
same,growth,[10],112%
same,growth,[11],87.5%
same,growth,[12],101%
same,growth,[13],-11.8% (active)
same,growth,[14],96.9%
same,growth,[15],90.4%
same,growth,[16],65.3%
same,growth,[17],15.5%
same,growth,[18],74.4%
same,growth,[19],112%
same,growth,[20],-3.45% (active)
O=C(CSc1nc2ccc([N+](=O)[O-])cc2[nH]1)Nc1cccc([N+](=O)[O-])c1,growth,[1],57.5%
COc1ccc(CC(C)=C(c2ccc(OCCN(C)C)cc2)c2ccc(OCCN(C)C)cc2)cc1,growth,[1],41.3%
COC(=O)[C@@H]1CCCN1C(=O)[C@@H]1CCCN1C(=O)[C@H](Cc1ccccc1)NC(=S)Nc1cc(C(F)(F)F)cc(C(F)(F)F)c1,growth,[1],55.7%
NC(=O)CN1C(=O)C(Cc2ccccc2)N=C(c2cccc(O)c2)c2ccccc21 (stereo not given),growth,[21],97.8% [30 µM]
same,growth,[22],102% [30 µM]
same,growth,[17],96.4% [30 µM]
CN1C(=O)C(CCC(=O)O)N=C(c2cccc(O)c2)c2ccccc21 (stereo not given),growth,[21],82% [30 µM]
same,growth,[22],113% [30 µM]
same,growth,[17],89% [30 µM]
Cc1c(C(=O)N[C@H](CO)Cc2ccccc2)[nH]c2ccc(Cl)cc2c1=O,growth,[1],99.7%
CCCCCN1C(=O)C(CO)N=C(c2cccc(O)c2)c2ccccc21 (stereo not given),growth,[21],81.1% [30 µM]
same,growth,[22],91% [30 µM]
same,growth,[17],91.1% [30 µM]
O=C1/C=C/[C@@H](O)[C@@H]2C[C@@H](O)C[C@H]2/C=C/CCC[C@H]([C@@H](O)CO)O1,growth,[1],101%
c1ccc(/C(=N\N=C(/c2ccccc2)c2cccs2)c2cccs2)cc1,growth,[1],91.1%
Nc1c(C(=O)c2ccc(Cl)s2)sc2nc3c(cc12)CCCC3,growth,[1],106%
Cc1[nH]nc2c1C(c1cnn(C)c1)C(C#N)=C(N)O2 (stereo not given),growth,[1],99.5%
FC(F)(F)c1cn(CC2CNC2)c2ncnc(Cl)c12,growth,[1],73.5%
CC(C)CCC[C@@H](C)[C@H]1CC[C@H]2[C@@H]3CC=C4c5sc(Nc6cc(C(F)(F)F)cc(C(F)(F)F)c6)nc5CC[C@]4(C)[C@H]3CC[C@]12C,growth,[1],101%
O=C1Cc2c([nH]c3ccc([N+](=O)[O-])cc23)-c2ccccc2N1,growth,[1],-33.8% (active)
C#C[C@@]1(O)[C@@H](CO)O[C@@H](n2cc(Cl)c3c(N)ccnc32)[C@@H]1O,growth,[1],-2.37% (active)
CN=S(=O)(NC(=O)c1ccc(Cl)cc1Cl)c1ccc(Br)s1 (stereo not given),growth,[1],108%
CC(=O)C(C)Cc1cc2c(cc1C)C(C)(C)CCC2(C)C (stereo not given),growth,[1],101%
COc1ccc(NC2=C(I)C(=O)c3ncccc3C2=O)cc1,growth,[1],-47.5% (active)
Cc1cc(C(N)=O)cc(C)c1C(=O)OCCCl,growth,[1],106%
CCCCCN(CCCCC)C(C)C(O)c1ccc2cc(Cl)c3ccccc3c2c1 (stereo not given),growth,[1],105%
C=C(C)[C@@H]1CC[C@]2(C(=O)N3CCN(C)CC3)CC[C@]3(C)[C@H](CC[C@@H]4[C@@]5(C)C/C(=C/c6ccncc6)[C@H](O)C(C)(C)[C@@H]5CC[C@]43C)[C@@H]12,growth,[1],-25.2% [100 µM] (active)
O=C(Nc1ccc(/C=C2\SC(=O)N(Cc3ccc(OC(F)(F)F)cc3)C2=O)cc1)c1ccc(Cl)c([N+](=O)[O-])c1,growth,[1],71.3%
O=C(OCc1ccc2c(Cl)cc(Cl)c(O)c2n1)c1cc2ccccc2[nH]1,growth,[1],-36.1% (active)
CC12CCC3C4(C)COC(c5ccco5)OC4CCC3(C)C1CC(C1=CCOC1=O)O2 (stereo not given),growth,[1],98.3%
O=C(O)/C=C\C(=O)Nc1cccc2ccccc12,growth,[1],56.7%
COc1ccc(Cn2cc(C(=O)Nc3cccnc3Nc3ccccc3)nn2)cc1,growth,[1],104%
Cc1[nH]c(C2CC(c3ccc(C(F)(F)F)c(F)c3)=NN2C)c(C)c1C(=O)NCC(F)(F)F (stereo not given),growth,[1],97.1%
COC(=O)C1=Nc2ccc(F)cc2/C1=C\c1sc(Nc2ccc(O)cc2)nc1O,growth,[1],54.8%
Cc1nnc(/N=C2\NC(=O)/C(=C/c3ccsc3)S2)s1,growth,[1],102%
